Records with an inconclusive call do not appear. The source made the active and inactive calls. Rule for the calls: active = hit-call score of the fitted dose curve at least 0.9, where 1 is the maximum; inconclusive = response in the unintended direction; inactive = score below 0.9.
How the values were obtained:
[1] = target: guinea pig Opioid, Kappa 1 Receptor (OpiateK), OPRK1 (gene 100135587) (UniProt P41144); assay: NVS_GPCR_gOpiateK: NovaScreen (NVS) G Protein-Coupled Receptor Assay for guinea pig Opioid, Kappa 1 Receptor (OpiateK) (AID 2283252);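 note: radioligand displacement from kappa opioid receptor in guinea pig cerebellar membranes; active means reduced radioligand binding relative to DMSO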
How it was run: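 Guinea pig cerebellar membranes, radioligand displacement with filter-based scintillation counting, 2 h after dosing. Primary screen single concentration 25 uM in duplicate; actives retested in concentration series; loss of binding fitted versus DMSO.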

[2] = target: human Adenosine A1 Receptor (AdoRA1), ADORA1 (gene 134) (UniProt P30542); assay: NVS_GPCR_hAdoRA1: NovaScreen (NVS) G Protein-Coupled Receptor Assay for human Adenosine A1 Receptor (AdoRA1) (AID 2283254)
How it was run: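 Each chemical is first tested twice at 25 uM, actives later in dilution series, against a radioligand bound to human cortex membranes; after 1 h, filter-retained counts are compared with DMSO controls, lower signal indicating displacement.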

[3] = target: human Serotonin, 5-Hydroxytryptamine Receptor 2A (5HT2A), HTR2A (gene 3356) (UniProt P28223); assay: NVS_GPCR_h5HT2A: NovaScreen (NVS) G Protein-Coupled Receptor Assay for human Serotonin, 5-Hydroxytryptamine Receptor 2A (5HT2A) (AID 2283249)
How it was run: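 Human cortex membranes, cell-free radioligand binding; filter-based scintillation read 1.5 h after dosing. Duplicate screen at 25 uM first; displacement of specific binding (loss of signal) versus DMSO.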

[4] = target: human Serotonin, 5-Hydroxytryptamine Receptor 5A (5HT5A), HTR5A (gene 3361) (UniProt P47898); assay: NVS_GPCR_h5HT5A: NovaScreen (NVS) G Protein-Coupled Receptor Assay for human Serotonin, 5-Hydroxytryptamine Receptor 5A (5HT5A) (AID 2283251)
How it was run: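 Cell-free radioligand displacement binding on HEK293-derived membrane protein, 1 h incubation, filter-based scintillation counting. Primary screen in duplicate at 25 uM, actives followed in concentration series; loss of signal fitted versus DMSO.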

[5] = target: human Serotonin, 5-Hydroxytryptamine Receptor 6 (5HT6), HTR6 (gene 3362) (UniProt P50406); assay: NVS_GPCR_h5HT6: NovaScreen (NVS) G Protein-Coupled Receptor Assay for human Serotonin, 5-Hydroxytryptamine Receptor 6 (5HT6) (AID 2283253)
How it was run: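 Radioligand binding to 5HT6 in HEK293-derived membranes, cell-free, 1 h after dosing; bound ligand measured by filter-based scintillation counting. Primary screen in duplicate at 25 uM; actives retested in concentration series.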

[6] = target: human Serotonin, 5-Hydroxytryptamine Receptor 7 (5HT7), HTR7 (gene 3363) (UniProt P34969); assay: NVS_GPCR_h5HT7: NovaScreen (NVS) G Protein-Coupled Receptor Assay for human Serotonin, 5-Hydroxytryptamine Receptor 7 (5HT7) (AID 2283255);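 note: hits reduce specific radioligand binding relative to DMSO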
How it was run: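 Radioligand displacement on membranes from CHO cells expressing human 5HT7, 1 h incubation, filter-based scintillation counting. Primary screen used a single 25 uM concentration in duplicate; actives were followed up in concentration series.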

[7] = target: human Adrenergic, Alpha 2A Receptor (Adra2A), ADRA2A (gene 150) (UniProt P08913); assay: NVS_GPCR_hAdra2A: NovaScreen (NVS) G Protein-Coupled Receptor Assay for human Adrenergic, Alpha 2A Receptor (Adra2A) (AID 2283257)
How it was run: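 Radioligand filter-binding was run on HT29-derived membranes, cell-free, read by scintillation counting 1 h after dosing. Primary screening was in duplicate at 25 uM, with concentration series in follow-up. Loss of signal versus DMSO indicates displacement.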

[8] = target: human Adrenergic, Beta 1 Receptor (Adrb1), ADRB1 (gene 153) (UniProt P08588); assay: NVS_GPCR_hAdrb1: NovaScreen (NVS) G Protein-Coupled Receptor Assay for human Adrenergic, Beta 1 Receptor (Adrb1) (AID 2283258)
How it was run: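 Cell-free radioligand displacement on receptor from human neuroepithelioma cells; 2 h after dosing, filter-based scintillation counting. Primary screen in duplicate at 25 uM, actives retested in concentration series; loss of signal vs DMSO baseline.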

[9] = target: human Adrenergic, Alpha 2c Receptor (Adra2C), ADRA2C (gene 152) (UniProt P18825); assay: NVS_GPCR_hAdra2C: NovaScreen (NVS) G Protein-Coupled Receptor Assay for human Adrenergic, Alpha 2c Receptor (Adra2C) (AID 2283259)
How it was run: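 Radioligand binding on Sf9-expressed receptor membranes, 1 h after chemical dosing, filter-based scintillation read-out. Loss of binding fitted positively versus DMSO; primary duplicate screen at 25 uM, actives retested in concentration series.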

[10] = target: Beta-2 adrenergic receptor (Homo sapiens) (UniProt P07550); assay: NVS_GPCR_hAdrb2: NovaScreen (NVS) G Protein-Coupled Receptor Assay for human Adrenergic, Beta 2 Receptor (Adrb2) (AID 2283261)
How it was run: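 Filter-based radioligand binding using receptor prepared from CHO cells, 1 h incubation, scintillation counting. Primary screen in duplicate at 25 uM, actives retested in concentration series; loss of binding relative to DMSO.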

[11] = target: Type-1 angiotensin II receptor (Homo sapiens) (UniProt P30556); assay: NVS_GPCR_hAT1: NovaScreen (NVS) G Protein-Coupled Receptor Assay for human Angiotensin II receptor type 1 (AT1) (AID 2283263)
How it was run: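 Membranes from KAN-TS cells; radioligand competitive displacement, 3 h, filtration and scintillation counting. Single-point duplicate screen at 25 uM, then concentration-response up to 50 uM for hits; loss of signal fitted versus DMSO.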

[12] = target: human Dopamine Receptor D4.4 (DRD4.4), DRD4 (gene 1815) (UniProt P21917); assay: NVS_GPCR_hDRD4.4: NovaScreen (NVS) G Protein-Coupled Receptor Assay for human Dopamine Receptor D4.4 (DRD4.4) (AID 2283264)
How it was run: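 Radioligand displacement on human DRD4.4 from CHO-derived membranes, 1 hour incubation, bound counts read by filtration and scintillation. Primary screen in duplicate at 25 uM; actives followed up in concentration series.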

[13] = target: human Dopamine Receptor D2 (DRD2), DRD2 (gene 1813) (UniProt P14416); assay: NVS_GPCR_hDRD2s: NovaScreen (NVS) G Protein-Coupled Receptor Assay for human Dopamine Receptor D2 (DRD2) (AID 2283266)
How it was run: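 Radioligand displacement used human DRD2 membranes extracted from CHO cells and was read by filter-based scintillation counting after 1.5 hours. Primary screening was in duplicate at 25 uM. Loss of signal versus DMSO was fitted, with concentration series in follow-up.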

[14] = system: guinea pig Muscarinic, Peripheral (Mperiperal) Receptor, Non-selective Binding, gene 100379235; assay: NVS_GPCR_gMPeripheral_NonSelective: NovaScreen (NVS) G Protein-Coupled Receptor Assay for guinea pig Muscarinic, Peripheral (Mperiperal) Receptor, Non-selective Binding (AID 2283250)
How it was run: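 Guinea pig bladder membranes, radioligand binding read 1 h after dosing by filter scintillation counting; loss of signal vs DMSO. Primary duplicate screen at 25 uM, then concentration-response up to 50 uM.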

[15] = target: human Adenosine A2a Receptor (AdoRA2a), ADORA2A (gene 135) (UniProt P29274); assay: NVS_GPCR_hAdoRA2a: NovaScreen (NVS) G Protein-Coupled Receptor Assay for human Adenosine A2a Receptor (AdoRA2a) (AID 2283256)
How it was run: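 Cell-free radioligand binding on membranes from HEK293 expressing the receptor; competitive displacement read 1.5 h after dosing by filter-based scintillation counting. Primary screen in duplicate at 25 uM; actives followed in concentration series, with DMSO as baseline.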

[16] = system: bovine Histamine 1 Receptor (H1), gene 281231; assay: NVS_GPCR_bH1: NovaScreen (NVS) G Protein-Coupled Receptor Assay for bovine Histamine 1 Receptor (H1) (AID 2283246)
How it was run: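 Radioligand displacement on bovine cerebellar membranes, 1 h after dosing, filter-based scintillation read-out; loss of signal vs DMSO. Duplicate single-concentration screen at 25 uM, then concentration-response up to 50 uM for hits.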

[17] = target: human Adrenergic, Beta 3 Receptor (Adrb3), ADRB3 (gene 155) (UniProt P13945); assay: NVS_GPCR_hAdrb3: NovaScreen (NVS) G Protein-Coupled Receptor Assay for human Adrenergic, Beta 3 Receptor (Adrb3) (AID 2283262)
How it was run: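 Membranes from SK-N-MC cells pretreated with isoproterenol and 8-bromo-cAMP were used in a radioligand competitive displacement binding assay. Binding was read by filter-based scintillation counting 1 hour after dosing. Primary screening was in duplicate at 25 uM, with concentration series in follow-up.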

[18] = system: guinea pig Leukotriene B4 Receptor (LTB4), gene 100379538; assay: NVS_GPCR_gLTB4: NovaScreen (NVS) G Protein-Coupled Receptor Assay for guinea pig Leukotriene B4 Receptor (LTB4) (AID 2283247)
How it was run: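 Radioligand displacement on guinea pig spleen membranes, filter-based scintillation counting 2 h after dosing. Primary duplicate single point at 25 uM; hits over threshold (e.g. 30% inhibition) run in concentration-response up to 50 uM, DMSO baseline.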

Chain of guinea pig Opioid, Kappa 1 Receptor (OpiateK), OPRK1 (gene 100135587) (P41144 whole entry, looked up): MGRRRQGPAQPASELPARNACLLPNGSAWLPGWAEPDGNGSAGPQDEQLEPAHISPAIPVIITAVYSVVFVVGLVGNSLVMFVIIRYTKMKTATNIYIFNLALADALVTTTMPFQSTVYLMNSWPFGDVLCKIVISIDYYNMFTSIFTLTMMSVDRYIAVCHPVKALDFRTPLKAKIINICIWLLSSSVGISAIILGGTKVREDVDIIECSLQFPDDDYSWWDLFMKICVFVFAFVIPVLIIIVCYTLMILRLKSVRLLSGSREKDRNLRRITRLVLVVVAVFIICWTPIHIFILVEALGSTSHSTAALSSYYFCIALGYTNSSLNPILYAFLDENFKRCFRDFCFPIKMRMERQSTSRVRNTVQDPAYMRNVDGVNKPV
Chain of Type-1 angiotensin II receptor (Homo sapiens) (P30556 whole entry, looked up): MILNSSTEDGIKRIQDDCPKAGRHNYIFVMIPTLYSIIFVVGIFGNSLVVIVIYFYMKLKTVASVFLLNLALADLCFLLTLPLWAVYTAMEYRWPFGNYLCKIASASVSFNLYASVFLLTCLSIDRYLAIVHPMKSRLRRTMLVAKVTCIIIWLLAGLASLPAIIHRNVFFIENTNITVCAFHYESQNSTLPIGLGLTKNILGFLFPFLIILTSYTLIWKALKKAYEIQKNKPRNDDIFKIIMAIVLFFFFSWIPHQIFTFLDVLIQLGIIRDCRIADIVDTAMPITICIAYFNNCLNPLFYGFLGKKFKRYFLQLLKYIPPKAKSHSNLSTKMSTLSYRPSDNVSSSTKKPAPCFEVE
Chain of human Adenosine A1 Receptor (AdoRA1), ADORA1 (gene 134) (P30542 whole entry, looked up): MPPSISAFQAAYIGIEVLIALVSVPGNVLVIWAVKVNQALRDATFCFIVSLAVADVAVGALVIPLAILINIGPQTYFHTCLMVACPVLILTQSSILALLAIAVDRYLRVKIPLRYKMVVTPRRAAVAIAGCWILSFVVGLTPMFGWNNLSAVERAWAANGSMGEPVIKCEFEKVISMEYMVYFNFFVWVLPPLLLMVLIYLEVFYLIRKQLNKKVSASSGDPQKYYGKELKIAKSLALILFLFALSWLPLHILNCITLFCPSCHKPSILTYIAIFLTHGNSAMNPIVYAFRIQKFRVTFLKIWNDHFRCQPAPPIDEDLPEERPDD
Chain of human Adenosine A2a Receptor (AdoRA2a), ADORA2A (gene 135) (P29274 whole entry, looked up): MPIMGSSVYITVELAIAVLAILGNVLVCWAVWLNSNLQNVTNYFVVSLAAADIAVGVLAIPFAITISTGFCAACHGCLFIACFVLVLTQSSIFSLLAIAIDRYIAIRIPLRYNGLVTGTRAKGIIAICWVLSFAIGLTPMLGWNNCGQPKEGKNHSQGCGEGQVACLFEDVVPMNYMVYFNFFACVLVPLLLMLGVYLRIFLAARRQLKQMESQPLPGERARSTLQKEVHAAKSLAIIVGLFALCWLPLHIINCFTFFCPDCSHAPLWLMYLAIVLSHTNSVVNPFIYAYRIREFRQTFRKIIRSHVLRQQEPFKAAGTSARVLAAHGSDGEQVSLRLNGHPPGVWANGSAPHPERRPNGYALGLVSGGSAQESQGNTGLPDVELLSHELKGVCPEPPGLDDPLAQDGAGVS
Chain of human Dopamine Receptor D2 (DRD2), DRD2 (gene 1813) (P14416 whole entry, looked up): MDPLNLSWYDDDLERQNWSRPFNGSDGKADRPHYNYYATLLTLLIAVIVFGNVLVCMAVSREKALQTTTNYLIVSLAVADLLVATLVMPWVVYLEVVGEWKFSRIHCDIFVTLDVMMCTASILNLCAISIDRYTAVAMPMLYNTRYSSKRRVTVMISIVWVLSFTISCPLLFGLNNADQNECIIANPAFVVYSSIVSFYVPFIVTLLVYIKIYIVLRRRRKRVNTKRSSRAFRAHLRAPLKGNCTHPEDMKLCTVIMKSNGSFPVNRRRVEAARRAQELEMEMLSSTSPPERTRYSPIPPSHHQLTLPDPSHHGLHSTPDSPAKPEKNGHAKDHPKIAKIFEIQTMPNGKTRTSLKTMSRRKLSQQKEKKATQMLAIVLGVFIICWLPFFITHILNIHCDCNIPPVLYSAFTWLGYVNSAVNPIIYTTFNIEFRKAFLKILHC
Chain of human Serotonin, 5-Hydroxytryptamine Receptor 5A (5HT5A), HTR5A (gene 3361) (P47898 whole entry, looked up): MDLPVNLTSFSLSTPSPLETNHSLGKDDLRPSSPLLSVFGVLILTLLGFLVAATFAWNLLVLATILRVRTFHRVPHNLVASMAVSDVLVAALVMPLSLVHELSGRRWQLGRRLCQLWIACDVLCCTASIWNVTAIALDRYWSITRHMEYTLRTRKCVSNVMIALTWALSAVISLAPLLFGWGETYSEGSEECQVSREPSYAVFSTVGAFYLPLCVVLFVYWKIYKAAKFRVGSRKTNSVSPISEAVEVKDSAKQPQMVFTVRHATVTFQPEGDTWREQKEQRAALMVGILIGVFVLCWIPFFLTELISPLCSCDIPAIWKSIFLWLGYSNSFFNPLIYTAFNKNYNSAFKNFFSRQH
Chain of human Serotonin, 5-Hydroxytryptamine Receptor 6 (5HT6), HTR6 (gene 3362) (P50406 whole entry, looked up): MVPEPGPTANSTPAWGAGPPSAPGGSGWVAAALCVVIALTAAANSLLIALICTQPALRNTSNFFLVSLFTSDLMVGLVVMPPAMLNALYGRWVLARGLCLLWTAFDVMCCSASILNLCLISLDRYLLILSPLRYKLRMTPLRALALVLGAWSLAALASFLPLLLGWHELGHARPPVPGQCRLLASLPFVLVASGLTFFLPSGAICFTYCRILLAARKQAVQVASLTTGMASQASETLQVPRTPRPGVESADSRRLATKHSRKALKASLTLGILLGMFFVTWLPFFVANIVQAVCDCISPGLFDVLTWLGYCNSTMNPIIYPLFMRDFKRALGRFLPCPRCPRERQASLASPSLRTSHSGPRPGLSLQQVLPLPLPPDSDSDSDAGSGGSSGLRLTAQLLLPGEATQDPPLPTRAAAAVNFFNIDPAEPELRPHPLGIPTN
Chain of human Dopamine Receptor D4.4 (DRD4.4), DRD4 (gene 1815) (P21917 whole entry, looked up): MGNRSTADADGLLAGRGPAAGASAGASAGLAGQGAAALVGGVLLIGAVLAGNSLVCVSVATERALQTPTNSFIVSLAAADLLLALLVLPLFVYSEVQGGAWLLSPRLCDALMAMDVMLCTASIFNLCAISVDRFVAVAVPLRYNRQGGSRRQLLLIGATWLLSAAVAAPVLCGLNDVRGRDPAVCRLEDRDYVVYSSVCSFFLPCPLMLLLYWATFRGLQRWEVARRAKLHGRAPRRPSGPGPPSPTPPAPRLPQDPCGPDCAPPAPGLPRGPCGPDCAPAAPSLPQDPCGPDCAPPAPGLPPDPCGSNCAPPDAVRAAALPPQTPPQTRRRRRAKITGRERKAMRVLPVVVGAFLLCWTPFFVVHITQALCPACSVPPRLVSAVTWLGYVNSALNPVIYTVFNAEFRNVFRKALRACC
Chain of human Serotonin, 5-Hydroxytryptamine Receptor 2A (5HT2A), HTR2A (gene 3356) (P28223 whole entry, looked up): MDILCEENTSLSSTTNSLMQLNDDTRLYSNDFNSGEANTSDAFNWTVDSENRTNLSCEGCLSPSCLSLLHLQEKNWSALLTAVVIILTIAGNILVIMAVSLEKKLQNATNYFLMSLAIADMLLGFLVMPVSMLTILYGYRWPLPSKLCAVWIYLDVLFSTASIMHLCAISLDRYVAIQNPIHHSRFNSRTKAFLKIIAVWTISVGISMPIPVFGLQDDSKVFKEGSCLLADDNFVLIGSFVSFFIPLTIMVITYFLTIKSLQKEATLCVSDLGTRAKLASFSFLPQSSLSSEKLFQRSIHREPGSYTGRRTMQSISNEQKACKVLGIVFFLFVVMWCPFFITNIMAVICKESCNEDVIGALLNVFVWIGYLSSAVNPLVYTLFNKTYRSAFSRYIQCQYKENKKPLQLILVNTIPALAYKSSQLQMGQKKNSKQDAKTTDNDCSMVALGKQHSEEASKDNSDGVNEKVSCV
Chain of human Adrenergic, Alpha 2c Receptor (Adra2C), ADRA2C (gene 152) (P18825 whole entry, looked up): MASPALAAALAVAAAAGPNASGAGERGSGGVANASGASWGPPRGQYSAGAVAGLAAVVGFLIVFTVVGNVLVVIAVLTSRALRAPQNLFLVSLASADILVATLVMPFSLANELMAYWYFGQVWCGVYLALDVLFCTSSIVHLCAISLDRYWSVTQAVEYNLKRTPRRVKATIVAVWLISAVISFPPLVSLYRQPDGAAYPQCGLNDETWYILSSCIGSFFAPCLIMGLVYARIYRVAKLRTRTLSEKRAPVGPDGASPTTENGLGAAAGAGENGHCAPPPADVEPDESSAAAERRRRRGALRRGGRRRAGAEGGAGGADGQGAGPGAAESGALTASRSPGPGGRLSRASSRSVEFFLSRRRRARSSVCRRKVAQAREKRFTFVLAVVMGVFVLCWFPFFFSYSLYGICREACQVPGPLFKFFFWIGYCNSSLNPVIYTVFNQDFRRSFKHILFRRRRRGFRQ
Chain of human Serotonin, 5-Hydroxytryptamine Receptor 7 (5HT7), HTR7 (gene 3363) (P34969 whole entry, looked up): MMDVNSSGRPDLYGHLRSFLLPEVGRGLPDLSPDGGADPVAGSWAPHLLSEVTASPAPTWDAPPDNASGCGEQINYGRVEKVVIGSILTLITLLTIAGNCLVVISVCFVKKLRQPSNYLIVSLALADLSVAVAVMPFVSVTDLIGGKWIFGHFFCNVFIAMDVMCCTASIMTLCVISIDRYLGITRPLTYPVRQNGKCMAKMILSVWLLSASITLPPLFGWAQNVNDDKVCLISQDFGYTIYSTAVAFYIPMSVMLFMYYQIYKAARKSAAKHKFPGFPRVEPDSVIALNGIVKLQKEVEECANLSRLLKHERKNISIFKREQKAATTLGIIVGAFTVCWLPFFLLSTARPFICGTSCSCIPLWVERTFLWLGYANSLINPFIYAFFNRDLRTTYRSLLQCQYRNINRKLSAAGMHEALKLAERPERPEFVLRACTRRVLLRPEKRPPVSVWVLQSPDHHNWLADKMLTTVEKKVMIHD

## FC(F)C(F)(F)OCC(Cn1cncn1)c1ccc(Cl)cc1Cl (stereo not given)
[1]
  outcome: inactive
[2]
  AC50: 25 µM (active)

## CC[C@H](C)[C@H]1O[C@]2(C=C[C@@H]1C)C[C@@H]1C[C@@H](C/C=C(\C)[C@@H](O[C@H]3C[C@H](OC)[C@@H](O[C@H]4C[C@H](OC)[C@@H](NC)[C@H](C)O4)[C@H](C)O3)[C@@H](C)/C=C/C=C3\CO[C@@H]4[C@H](O)C(C)=C[C@@H](C(=O)O1)[C@]34O)O2
[3]
  AC50: 26.9 µM (active)
[4]
  AC50: 7.94 µM (active)
[1]
  AC50: 25 µM (active)
[5]
  AC50: 13.9 µM (active)
[6]
  AC50: 4.29 µM (active)
[7]
  AC50: 26.8 µM (active)
[8]
  AC50: 9.83 µM (active)
[9]
  AC50: 10.7 µM (active)
[10]
  AC50: 18.1 µM (active)
[11]
  AC50: 17 µM (active)
[12]
  AC50: 16.2 µM (active)
[13]
  AC50: 25 µM (active)

## Cc1ccn2nc(S(=O)(=O)Nc3c(F)cccc3F)nc2n1
[14]
  outcome: inactive

## CC(Oc1cccc(Cl)c1)C(=O)O (stereo not given)
[4]
  outcome: inactive

## S=C1NCCN1
[13]
  outcome: inactive

## CCC(=O)Nc1ccc(Cl)c(Cl)c1
[5]
  AC50: 7.47 µM (active)
[15]
  AC50: 10 µM (active)

## O=[N+]([O-])c1cc(C(F)(F)F)c(Cl)c([N+](=O)[O-])c1Nc1ncc(C(F)(F)F)cc1Cl
[15]
  AC50: 6.87 µM (active)

## CN(C)C(=O)Nc1cccc(C(F)(F)F)c1
[16]
  outcome: inactive
[13]
  outcome: inactive

## CCCSP(=O)(OCC)Oc1ccc(Br)cc1Cl (stereo not given)
[11]
  outcome: inactive

## CCNc1nc(Cl)nc(NC(C)(C)C#N)n1
[2]
  AC50: 4.08 µM (active)
[15]
  AC50: 5.75 µM (active)

## CC(C)N(C(=O)SCC(Cl)=C(Cl)Cl)C(C)C
[5]
  outcome: inactive

## CON=C(C(=O)OC)c1ccccc1CON=C(C)c1cccc(C(F)(F)F)c1
[17]
  outcome: inactive

## O=C(O)c1cc(Oc2ccc(C(F)(F)F)cc2Cl)ccc1[N+](=O)[O-]
[18]
  outcome: inactive
[4]
  outcome: inactive
[15]
  AC50: 7.71 µM (active)
[13]
  outcome: inactive

## CCOP(=O)(NC(C)C)Oc1ccc(SC)c(C)c1 (stereo not given)
[1]
  AC50: 16.3 µM (active)

## CCCOc1nn(C(=O)NS(=O)(=O)c2ccccc2C(=O)OC)c(=O)n1C
[11]
  outcome: inactive

## O=c1ccc(=O)[nH][nH]1
[4]
  outcome: inactive

## CCOP(=S)(OCC)Oc1ccc([N+](=O)[O-])cc1
[18]
  AC50: 7.9 µM (active)

## COc1ccc(C(=CC(=O)N2CCOCC2)c2ccc(Cl)cc2)cc1OC
[1]
  outcome: inactive
[2]
  AC50: 14.2 µM (active)

## N#CSCSC#N
[14]
  AC50: 7.4 µM (active)
[1]
  AC50: 38.7 µM (active)
[11]
  AC50: 14.9 µM (active)

Reference: PubChem BioAssay (EPA / NIEHS)
